Where “and” joins values, the source holds several entries; their conditions need not be identical. Equal values may be shown once. Results filed as inconclusive are left out. Calls of active or inactive are those of the source. Unless noted, cut-off not given; nearly all actives show AC50 up to about 26 µM.

The nature of assay [1]: viability loss in pontine glioma line – cell-based, SU-DIPG-XVII, MIPE5.0, CellTiter-Glo, qHTS, dose response (AID 1347060).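 On AC50: cells exposed to compound for 48 hours before viability readout.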 The following applies: CellTiter-Glo ATP luminescence.
Assay [2] is described as follows: viability loss in pontine glioma line – cell-based, SU-DIPG-XIII, MIPE4.0, CellTiter-Glo, qHTS, dose response (AID 1347061; cut-off not given, nearly all actives have AC50 up to about 37 µM;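 further: cells exposed to compound for 48 hours before readout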). The following applies: CellTiter-Glo ATP luminescence.
Assay [3] can be described thus: viability loss in pontine glioma line – cell-based, JHH-DIPG-1, MIPE4.0, CellTiter-Glo, qHTS, dose response (AID 1347062; cut-off not given, nearly all actives have AC50 up to about 27 µM;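 on AC50: cells exposed to compound for two days before readout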). The settings on record: JHH-DIPG-1 viability, CellTiter-Glo ATP luminescence.
A short description of assay [4]: viability loss in pontine glioma line – cell-based, SU-DIPG-IV, MIPE4.0, CellTiter-Glo, qHTS, dose response (AID 1347063; cut-off not given, nearly all actives have AC50 up to about 30 µM;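 further: compound exposure lasted 48 hours before the viability readout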). The following applies: CellTiter-Glo ATP luminescence.
A short description of assay [5]: viability loss in pontine glioma line – cell-based, SU-DIPG-XIII, MIPE5.0, CellTiter-Glo, qHTS, dose response (AID 1347064; cut-off not given, nearly all actives have AC50 up to about 23 µM;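 on AC50: cells exposed to compound for 48 hours before the viability read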). The settings on record: CellTiter-Glo ATP luminescence.
Assay [6] can be described thus: viability loss in pontine glioma line – cell-based, SU-DIPG-XXV, MIPE5.0, CellTiter-Glo, qHTS, dose response (AID 1347065).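 Further: cells exposed to compound for 48 hours before ATP readout.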 The settings on record: CellTiter-Glo ATP luminescence.
Assay [7] is described as follows: JHH-DIPG-1 glioma cell viability, MIPE5.0 library, CellTiter-Glo luminescence, qHTS (AID 1347067).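 Further: cells exposed to compound for 48 hours before readout.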 The settings on record: JHH-DIPG-1 glioma viability, CellTiter-Glo ATP luminescence.
Assay [8] in a line: viability loss with induced miR-34 in A549 – imaging, A549 dox-inducible miR-34, nuclei and caspase counts, primary screen (AID 1347080;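 active means compounds whose cell count with miR-34 switched on is under 0.7 times the count with it off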). The settings on record: A549 miR-34 inducible, Hoechst nuclei count, 48 h.
Assay [9] in a line: MELAS cybrid and Rieske KO viability enhancers – cell-based, MELAS cybrids, Rieske KO mouse fibroblasts, CellTiter-Glo, primary screen (AID 1508586;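 active means mean z-score across replicates of 1.96 or higher in either the MELAS or the Rieske mutant cell line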;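 further: z relative to plate mean and SD of compound and empty wells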). The following applies: low glucose.
A short description of assay [10]: growth inhibition, single agent or in combination, cell-based, chromothripsis tumors, cisplatin or BGB combos (AID 1671449; in the data active means inhibition above about 80%;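 further: cells exposed for 96 hours; 0% = vehicle DMSO and 100% = killing by high DMSO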). The following applies: LFS_MB_P medulloblastoma cells.
Assay [11] is described as follows: growth inhibition, single agent and combos, cell-based, chromothripsis tumors, cisplatin or BGB combos (AID 1671450; in the data active means inhibition above about 80%;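 further: cells exposed to compound for four days; 0% = vehicle DMSO and 100% = cell killing by high DMSO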). The following applies: HDN33 neuroblastoma cells, stronger effect = higher value.
Assay [12] in a line: growth inhibition, single agents and combos, ICB984, cell-based, cisplatin or BGB combos, synergistic combos for chromothripsis tumors (AID 1671451; call rule not given here;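 further: cells exposed for 96 hours before readout; 0% = vehicle DMSO and 100% = killing by high DMSO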). The following applies: ICB984 medulloblastoma cells, drug combinations, stronger effect = higher value.
Assay [13] in a line: growth inhibition, single agents and combos, HTB85, cell-based, BGB or cisplatin IC20 combos, synergistic combos for chromothripsis tumors (AID 1671453; in the data active means inhibition above about 80%;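 further: cells exposed for 96 hours before readout; 0% = vehicle DMSO and 100% = high DMSO killing control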). The following applies: HTB85 osteosarcoma cells, drug combinations, stronger effect = higher value.
The nature of assay [14]: growth inhibition, MDA-MB-436, cell-based, BGB or cisplatin combos, synergistic combos for chromothripsis tumors (AID 1671458; call rule not given here;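 further: cells exposed for 96 hours; 0% = vehicle DMSO and 100% = killing by high DMSO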). The following applies: MDA-MB-436 breast carcinoma growth inhibition, drug combinations, stronger effect = higher value.
The nature of assay [15]: BT084 cell growth, single and combined drugs, ICGC_MB145, cisplatin and BGB IC40 combos (AID 1671461; in the data active means inhibition above about 80%;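 further: cells exposed to drugs for 96 hours; 0% = vehicle DMSO and 100% = high DMSO full killing control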). The settings on record: BT084 medulloblastoma cells, drug combinations, stronger effect = higher value.
Assay [16] in a line: RCMB18 cell growth, single agent and combined, cisplatin and BGB IC40 combos (AID 1671462; in the data active means inhibition above about 80%;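 further: cells exposed to compound for four days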). The following applies: RCMB18 medulloblastoma cells, stronger effect = higher value.
A short description of assay [17]: growth inhibition of DIPG cells – cell-based, MIPE4.0 library, CellTiter-Glo luminescence, qHTS (AID 1347066; cut-off not given, nearly all actives have AC50 up to about 30 µM;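 further: cells exposed to compound for 48 hours before readout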). The settings on record: SU-DIPG-VI viability, CellTiter-Glo ATP luminescence.
Assay [18] is described as follows: compounds altering HSF1 focus formation in cells – imaging, Selleck Cancer Library (AID 1347162; in the data active means plate-normalised HSF1 focus index below about 0.46). The following applies: human cells, HSF1 nuclear foci imaging, at 10 µM; SSMD: measured here: HSF1 foci SSMD mean; cell count: measured here: cell number; plate-normalised HSF1 focus index: stronger effect = lower value.
A short description of assay [19]: growth inhibition of DIPG cells – cell-based, MIPE5.0 library, qHTS (AID 1347068; cut-off not given, nearly all actives have IC50 up to about 30 µM). The following applies: SU-DIPG-XXV viability.

Take `O=C(CCCCCCNC(=O)c1cnc(N(c2ccccc2)c2ccccc2)nc1)NO`: the AC50 is 7.42 µM (active) in assay [1]; 23.5 µM (active) in [2]; 7.43 µM (active) in assay [3]; 5.9 µM (active) in assay [4]; 4.17 µM (active) in assay [5]; 7.42 µM (active) in assay [6]. In addition, the half-maximal activity concentration (AC50) in assay [7] was 8.33 µM (active). For the same compound, the fold change was 0.909 (inactive) in assay [8] (stronger effect = lower value, cell number ratio, induced over uninduced) and 0.469 in assay [8] (measured here: relative caspase fold change +Dox/-Dox). For the same compound, the cell count in [8] (measured here: total cells with miR-34 induction, stronger effect = lower value) was determined as 4500; in assay [8] (measured here: total cells without miR-34 induction), 4950. For the same compound, the z-score was -0.658 (inactive) in assay [9] (MELAS cybrid survival, CellTiter-Glo 48 h, stronger effect = higher value) and 0.218 in [9] (Rieske KO mouse fibroblast survival, CellTiter-Glo 72 h). The inhibition in assay [10] (at 0.5 µM, stronger effect = higher value) is -14.5% (inactive) and -5.58% (inactive); in assay [10] (measured here: combination with BGB IC20, at 0.005 µM), -18.6% and -24.1%; in assay [10] (measured here: combination with BGB IC40, at 0.005 µM), -32.2% and -65.4%; in assay [10] (measured here: combination with BGB IC40, at 0.05 µM), -41.9% and -39.4%; in assay [10] (measured here: combination with cisplatin, at 0.5 µM, stronger effect = higher value), -7.65% and 15.8%; in assay [10] (measured here: combination with cisplatin, at 5 µM, stronger effect = higher value) it was 98.3% and 80%. Further, the inhibition in [11] (BGB combo, at 5 µM) is 42.2% and -4.91%; in assay [11] (at 0.5 µM) it was -11.3% (inactive) and -31.5% (inactive); in assay [11] (cisplatin combo, at 5 µM), 48.9% and 1.35%; in assay [11] (measured here: with BGB IC20 combination, at 0.5 µM), -15.6% and -44.2%; in assay [11] (measured here: with cisplatin IC20 combination, at 0.5 µM), -0.181% and -16.9%; in [11] (single agent, at 5 µM), 58.6% and 19.5%. Further, the inhibition is -1.95% and -4.3% in assay [12] (BGB IC20 combo, at 0.005 µM); -29.2% and -32% in [12] (BGB IC40 combo, at 0.005 µM); 25.2% and 28% in assay [12] (BGB IC40 combo, at 0.05 µM); -12.7% (inactive) and -20.3% (inactive) in assay [12] (at 0.5 µM); 22.5% and 24.5% in assay [12] (cisplatin combo, at 0.05 µM); -4.11% and -25.4% in [12] (cisplatin combo, at 0.5 µM). Moreover, the inhibition was -33% and -20% in assay [12] (cisplatin combo, at 5 µM); -20.1% and -35.8% in assay [12] (measured here: 5 uM single agent, at 5 µM); -4.93% (inactive) and -17.7% (inactive) in assay [13] (at 0.5 µM); -15.5% and -21.9% in assay [13] (measured here: with BGB IC20, at 0.5 µM); 46.8% and 4.12% in assay [13] (measured here: with BGB IC20, at 5 µM); 14.2% and -10.7% in assay [13] (measured here: with cisplatin IC20, at 0.5 µM). For the same compound, the inhibition in assay [13] (measured here: with cisplatin IC20, at 5 µM) was 38.8% and 48.3%; in [13] (single agent, at 5 µM) it was 42.9% and 23.4%; in assay [14] (at 0.5 µM) it was -21.3% (inactive) and -18.7% (inactive); in assay [14] (measured here: BGB combination, at 0.5 µM) it was -26.1% and -14.4%; in assay [14] (measured here: BGB combination, at 5 µM), 12.3% and 1.72%; in assay [14] (measured here: cisplatin combination, at 0.5 µM), -29.8% and -32%. Also, the inhibition in [14] (measured here: cisplatin combination, at 5 µM) was 9.34% and 4.42%; in assay [15] (at 0.5 µM) it was 0.96% (inactive) and 10.8% (inactive); in [15] (cisplatin combination, at 0.5 µM), -4.86% and 4.91%; in assay [15] (cisplatin combination, at 5 µM), 90.9% and 41.3%; in [15] (measured here: BGB IC40 combination 0.05 uM, at 0.05 µM), -52.6% and -17.2%; in assay [15] (single agent, at 5 µM) it was 58% and 51.4%. Further, the inhibition was -4.02% (inactive) and 5.89% (inactive) in assay [16] (at 0.5 µM); 58% and 24.2% in assay [16] (cisplatin combo, at 5 µM); -5.21% and -9.76% in [16] (measured here: BGB IC40 combination, at 0.05 µM); 7.09% and 6.01% in assay [16] (measured here: combination with cisplatin, at 0.5 µM); 36.2% and 26.2% in assay [16] (single agent, at 5 µM).

As for `CCCCCCCCCC(=O)N[C@@H](Cc1c[nH]c2ccccc12)C(=O)N[C@H](CC(N)=O)C(=O)N[C@@H](CC(=O)O)C(=O)N[C@@H]1C(=O)NCC(=O)N[C@@H](CCCN)C(=O)N[C@@H](CC(=O)O)C(=O)N[C@H](C)C(=O)N[C@@H](CC(=O)O)C(=O)NCC(=O)N[C@H](CO)C(=O)N[C@@H]([C@@H](C)CC(=O)O)C(=O)N[C@@H](CC(=O)c2ccccc2N)C(=O)O[C@@H]1C`, the outcome in assay [1], in assay [2], in [3], in assay [4], in assay [5] and in assay [17] was inactive. Further, the outcome in [7] was inactive.

For the compound `c1ccc(-c2nn3c(c2-c2ccnc4cc(OCCN5CCOCC5)ccc24)CCC3)nc1`, the compound was called inactive in [1], in assay [2], in assay [3], in assay [4], in [5] and in assay [17]. In addition, the result in assay [7] was inactive. The same compound came in with an SSMD in assay [18] of 2.44. In addition, in [18], the cell count is 6520. The plate-normalised HSF1 focus index in assay [18] is 1.13 (inactive).

As for `O=C(CCN1CCN(C(=O)OCc2cc(Cl)cc(Cl)c2)CC1)c1ccc2[nH]c(=O)oc2c1`, the AC50 was 20.9 µM (active) in assay [1], 23.5 µM (active) in assay [5] and 16.6 µM (active) in [7]. Further, the compound was classed as inactive in [2], in assay [3], in assay [4], in [17] and in [19].

In the case of `COc1cc2c(cc1OC)CN(CCc1ccc(NC(=O)c3cccc4c(=O)c5cccc(OC)c5[nH]c34)cc1)CC2`, the result in assay [1], in assay [3], in assay [4], in [5], in assay [6] and in assay [7] was inactive. In [19], the compound was classed as inactive. In addition, the AC50 in [2] is 8.33 µM (active). The compound further gave an SSMD in assay [18] of 4.27. In [18], this compound had a cell count of 6980. The plate-normalised HSF1 focus index in assay [18] was 1.26 (inactive).

The record behind these values is PubChem BioAssay.
